PubChem BioAssay AID588413 (Sanford-Burnham Center for Chemical Genomics, 2011)
The whole screen tested about 340,000 compounds, of which about 2,500 (0.74%) were called active. The entries come from a sample that favours actives as a whole. A number with no mark means an inactive call.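 Rule for the calls: active = inhibition above about 55% (limit read from the data); inactive = the rest.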

Assay: Gli-Sufu pathway antagonists, primary screen, luciferase luminescence, Sufu-KO-LIGHT cells, uHTS (AID 588413);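 note: 0% = DMSO-treated cells and 100% = wells with medium but no cells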
Details: Sufu-KO-LIGHT fibroblasts, Gli luciferase reporter luminescence; at 5 µM; stronger effect = higher value

SMILES | inhibition
N#Cc1cccc(NC(=O)C2CCCN(C(=O)c3ccc(Cl)cc3)C2)c1 (stereo unspecified) | 0.96%
Cc1ccc(-c2cn3cc(C)ccc3n2)cc1 | 63.8% (active)
CC(C)=NN1C(=O)c2ccccc2NC1(C)C | 0.06%
CCc1ccc(C2C(C#N)=C(N)N(N3CCOCC3)C3=C2C(=O)CC(C)(C)C3)s1 (stereo unspecified) | 96.7% (active)
Cc1ccc(C(CNC(=O)Nc2cccc(C)c2)N2CCN(C)CC2)cc1 (stereo unspecified) | 44.3%
Nc1ccc(N=Nc2ccccc2Cl)c(N)n1 | -22.2%
CNC(=O)c1ccsc1NC(=O)c1ccc(S(=O)(=O)N2CCc3ccccc32)cc1 | 5.3%
O=C1C(Cl)=C(N2CCOCC2)C(=O)N1c1ccccc1 | 0.4%
CCCC1=Nc2cc(C(=O)NCCN3CCCC3)ccc2Sc2ccccc21 | 18.7%
CC(=O)OCC(COC(C)=O)OC(C)=O | -14.9%
CCOc1ccccc1NC(=S)C(=C([O-])c1ccc2c(c1)OCCO2)[n+]1ccc(CC)cc1 | -43.8%
Cc1cc(C)c(C)c(S(=O)(=O)Nc2cccnc2)c1C | 1.03%
O=C(NCC(=O)N1CCCCCCC1)c1ccccc1Cl | -20.5%
CN1CCN(C(=O)N2c3ccccc3CCc3ccccc32)CC1 | 0.29%
CC(=O)Cn1cnc2c(cnn2-c2ccccc2)c1=O | -18.4%
O=C(N/C(=C\c1ccc([N+](=O)[O-])cc1)C(=O)N1CCOCC1)c1cccc(Br)c1 | 14.4%
CNC(=S)NNC(=O)c1cccn(Cc2ccccc2)c1=O | 13.9%
CN(C)c1ccc(CNC2C3CC4CC(C3)CC2C4)cc1 (stereo unspecified) | 1.25%
COc1ccccc1N1CCN(Cc2cc(OC)c3c(c2)OCO3)CC1 | 60.1% (active)
CCOc1cc(C2/C(=C(/O)c3ccc(S(=O)(=O)N4CCCCC4)cc3)C(=O)C(=O)N2CCOC)ccc1O (stereo unspecified) | -6.41%
COc1cc(OC)nc(N/N=C(\c2ccccc2)c2ccncc2)n1 | 7.9%
CCCCOC(=O)CNc1nnc(SCC(=O)OCC)[nH]c1=O | -6.62%
O=C1C=C(c2ccnc3cc(Cl)ccc23)C[C@@H](c2ccc3c(c2)OCO3)C1 | 66.7% (active)
COc1ccc(CCNC(=O)CCn2c(=O)c3ccccc3n(CC(=O)NCC3CCCO3)c2=O)cc1OC (stereo unspecified) | 2.58%
O=C(CCNC(=O)c1ccc(Br)cc1)NCC(c1ccco1)N1CCCCC1 (stereo unspecified) | 2.12%
COc1ccc(C(=O)NC2CC(C)(C)Cc3c2cnn3-c2ccccc2C)o1 (stereo unspecified) | 3.2%
